# About 410 targets per protein were measured; listed, in parts, are those with the strongest signals and a random draw of the rest.
# B1: Gal 12 (Homo sapiens), Q96DT0 (protein)
# chain: MSQPSGGRAPGTRIYSWSCPTVMSPGEKLDPIPDSFILQPPVFHPVVPYVTTIFGGLHAGKMVMLQGVVPLDAHRFQVDFQCGCSLCPRPDIAFHFNPRFHTTKPHVICNTLHGGRWQREARWPHLALRRGSSFLILFLFGNEEVKVSVNGQHFLHFRYRLPLSHVDTLGIFGDILVEAVGFLNINPFVEGSREYPAGHPFLLMSPRLEVPCSHALPQGLSPGQVIIVRGLVLQEPKHFTVSLRDQAAHAPVTLRASFADRTLAWISRWGQKKLISAPFLFYPQRFFEVLLLFQEGGLKLALNGQGLGATSMNQQALEQLRELRISGSVQLYCVHS
# Key:
# Experiment in all cases: glycan array binding signal (z-score within array); higher = stronger binding
# Conditions in all cases: glycan notation: IUPAC condensed, linker removed
# [1] = molecular target: Fuc(a1-2)Gal(b1-3)GlcNAc(b1-3)[Neu5Ac(a2-6)Gal(b1-4)GlcNAc(b1-6)]Gal(b1-4)Glc
# Procedure, shortened: (§1)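 The binding signal is a Z-score computed within each array. Data were drawn from 3228 arrays in the Consortium for Functional Glycomics database, restricted to those with a known protein sequence. Scores were averaged over arrays of the same protein sequence at different concentrations or buffers, and over linkers, and negative values can be taken as non-binding.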
# [2] = molecular target: Fuc(a1-2)Gal(b1-3)[Fuc(a1-4)]GlcNAc(b1-2)Man(a1-3)[Fuc(a1-2)Gal(b1-3)[Fuc(a1-4)]GlcNAc(b1-2)Man(a1-6)]Man(b1-4)GlcNAc(b1-4)GlcNAc
# Procedure, shortened: as §1
# [3] = molecular target: Fuc(a1-2)Gal(b1-4)[Fuc(a1-3)]GlcNAc(b1-2)[Fuc(a1-2)Gal(b1-4)[Fuc(a1-3)]GlcNAc(b1-4)]Man(a1-3)[Fuc(a1-2)Gal(b1-4)[Fuc(a1-3)]GlcNAc(b1-2)Man(a1-6)]Man(b1-4)GlcNAc(b1-4)GlcNAc
# Procedure, shortened: as §1
# [4] = molecular target: Fuc(a1-2)Gal(b1-4)[Fuc(a1-3)]GlcNAc(b1-3)GalNAc
# Procedure, shortened: as §1
# [5] = molecular target: Fuc(a1-2)[Gal(a1-3)]Gal(b1-3)GlcNAc(b1-2)Man(a1-3)[Fuc(a1-2)[Gal(a1-3)]Gal(b1-3)GlcNAc(b1-2)Man(a1-6)]Man(b1-4)GlcNAc(b1-4)GlcNAc
# Procedure, shortened: as §1
# [6] = molecular target: Fuc(a1-2)[Gal(a1-3)]Gal(b1-4)GlcNAc(b1-3)GalNAc
# Procedure, shortened: as §1
# [7] = molecular target: Fuc(a1-2)[Gal(a1-3)]Gal(b1-4)[Fuc(a1-3)]GlcNAc(b1-3)GalNAc
# Procedure, shortened: as §1
# [8] = molecular target: Fuc(a1-2)[GalNAc(a1-3)]Gal(b1-4)GlcNAc(b1-3)GalNAc
# Procedure, shortened: as §1
# [9] = molecular target: Fuc(a1-2)[GalNAc(a1-3)]Gal(b1-4)[Fuc(a1-3)]GlcNAc(b1-3)GalNAc
# Procedure, shortened: as §1
# [10] = molecular target: Fuc(a1-3)[Gal(b1-4)]GlcNAc(b1-3)GalNAc
# Procedure, shortened: as §1
# [11] = molecular target: Fuc(a1-3)[Gal(b1-4)]GlcNAc(b1-4)Gal(b1-4)[Fuc(a1-3)]GlcNAc
# Procedure, shortened: as §1
# Gal(a1-2)Gal = molecular target: Gal(a1-2)Gal
# Procedure, shortened: as §1
# Gal(a1-6)Glc = molecular target: Gal(a1-6)Glc
# Procedure, shortened: as §1
# [12] = molecular target: Gal(b1-3)GlcNAc(a1-6)Gal(b1-4)GlcNAc
# Procedure, shortened: as §1
# [13] = molecular target: Gal(b1-3)GlcNAc(b1-2)Man(a1-3)[Gal(b1-3)GlcNAc(b1-2)Man(a1-6)]Man(b1-4)GlcNAc(b1-4)GlcNAc
# Procedure, shortened: as §1
# [14] = molecular target: Gal(b1-3)GlcNAc(b1-3)Gal(b1-4)Glc
# Procedure, shortened: as §1
# [15] = molecular target: Gal(b1-3)GlcNAc(b1-3)Gal(b1-4)GlcNAc(b1-2)Man(a1-3)[Gal(b1-3)GlcNAc(b1-3)Gal(b1-4)GlcNAc(b1-2)Man(a1-6)]Man(b1-4)GlcNAc(b1-4)GlcNAc
# Procedure, shortened: as §1
# [16] = molecular target: Gal(b1-3)GlcNAc(b1-6)GalNAc
# Procedure, shortened: as §1
# [17] = molecular target: Gal(b1-4)GlcNAc(b1-2)[Gal(b1-4)GlcNAc(b1-6)]Man(a1-6)[Gal(b1-4)GlcNAc(b1-2)Man(a1-3)]Man(b1-4)GlcNAc(b1-4)[Fuc(a1-6)]GlcNAc
# Procedure, shortened: as §1
# [18] = molecular target: Gal(b1-4)GlcNAc(b1-3)Gal(b1-4)GlcNAc(b1-3)Gal(b1-4)GlcNAc
# Procedure, shortened: as §1
# [19] = molecular target: Gal(b1-4)GlcNAc(b1-3)Gal(b1-4)GlcNAc(b1-3)Gal(b1-4)GlcNAc(b1-2)[Gal(b1-4)GlcNAc(b1-3)Gal(b1-4)GlcNAc(b1-3)Gal(b1-4)GlcNAc(b1-6)]Man(a1-6)[Gal(b1-4)GlcNAc(b1-3)Gal(b1-4)GlcNAc(b1-3)Gal(b1-4)GlcNAc(b1-2)Man(a1-3)]Man(b1-4)GlcNAc(b1-4)[Fuc(a1-6)]GlcNAc
# Procedure, shortened: as §1
# [20] = molecular target: Gal(b1-4)GlcNAc(b1-3)Gal(b1-4)GlcNAc(b1-3)Gal(b1-4)GlcNAc(b1-3)Gal(b1-4)GlcNAc(b1-2)Man(a1-3)[Gal(b1-4)GlcNAc(b1-3)Gal(b1-4)GlcNAc(b1-3)Gal(b1-4)GlcNAc(b1-3)Gal(b1-4)GlcNAc(b1-2)Man(a1-6)]Man(b1-4)GlcNAc(b1-4)GlcNAc
# Procedure, shortened: as §1
# [21] = molecular target: Gal(b1-4)GlcNAc(b1-3)Gal(b1-4)GlcNAc(b1-3)[Gal(b1-4)GlcNAc(b1-3)Gal(b1-4)GlcNAc(b1-6)]GalNAc
# Procedure, shortened: as §1
# [22] = molecular target: Gal(b1-4)GlcNAc(b1-3)[Gal(b1-4)GlcNAc(b1-6)]Gal(b1-4)GlcNAc
# Procedure, shortened: as §1
# [23] = molecular target: Gal(b1-4)GlcNAc(b1-6)GalNAc
# Procedure, shortened: as §1
# [24] = molecular target: Gal(b1-4)GlcNAc(b1-6)[Gal(b1-4)GlcNAc(b1-3)]GalNAc
# Procedure, shortened: as §1
# Gal(b1-4)GlcNAc6P = molecular target: Gal(b1-4)GlcNAc6P
# Procedure, shortened: as §1
# Gal3S(b1-4)Glc = molecular target: Gal3S(b1-4)Glc
# Procedure, shortened: as §1
# [25] = molecular target: Gal3S(b1-4)[Fuc(a1-3)]Glc6S
# Procedure, shortened: as §1
# [26] = molecular target: Gal3S(b1-4)[Fuc(a1-3)]GlcNAc
# Procedure, shortened: as §1
binder,measurement,setting,value
B1,glycan array binding signal (z-score),[1],-0.876
same,glycan array binding signal (z-score),[2],6.26
same,glycan array binding signal (z-score),[3],3.71
same,glycan array binding signal (z-score),[4],5.15
same,glycan array binding signal (z-score),[5],-0.674
same,glycan array binding signal (z-score),[6],-0.63
same,glycan array binding signal (z-score),[7],4.56
same,glycan array binding signal (z-score),[8],0.193
same,glycan array binding signal (z-score),[9],2.65
same,glycan array binding signal (z-score),[10],2.44
same,glycan array binding signal (z-score),[11],-0.147
same,glycan array binding signal (z-score),Gal(a1-2)Gal,-0.863
same,glycan array binding signal (z-score),Gal(a1-6)Glc,-0.527
same,glycan array binding signal (z-score),[12],-0.349
same,glycan array binding signal (z-score),[13],0.94
same,glycan array binding signal (z-score),[14],-0.471
same,glycan array binding signal (z-score),[15],-0.574
same,glycan array binding signal (z-score),[16],-0.771
same,glycan array binding signal (z-score),[17],1.75
same,glycan array binding signal (z-score),[18],-0.453
same,glycan array binding signal (z-score),[19],3.44
same,glycan array binding signal (z-score),[20],2.32
same,glycan array binding signal (z-score),[21],-0.119
same,glycan array binding signal (z-score),[22],0.824
same,glycan array binding signal (z-score),[23],0.417
same,glycan array binding signal (z-score),[24],0.954
same,glycan array binding signal (z-score),Gal(b1-4)GlcNAc6P,0.272
same,glycan array binding signal (z-score),Gal3S(b1-4)Glc,0.451
same,glycan array binding signal (z-score),[25],3.19
same,glycan array binding signal (z-score),[26],2.76
